PubChem BioAssay (NCATS)
Records with an inconclusive call do not appear. Active and inactive are the calls of the source. Calls come from the whole dose curve; as a rule, active = well fitted cell-killing curve with a large enough effect; inconclusive = small, poorly fitted or top-dose-only effect, or effect the other way; inactive = no such curve, though single readings can be large or run the other way.
Potency is the fitted concentration of half-maximal effect.

Assay: Quantitative High-Throughput drug screen in 47 multiple myeloma cell lines against the NCATS MIPE library collection: KMM1_JCRB cell viability assay (AID 1918960); note: nearly all actives have a fitted effect of over 30% in size;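 for viability (% of DMSO): 100% = DMSO-treated cells and 0% = medium-only wells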
Settings: KMM1 myeloma viability, CellTiter-Glo ATP luminescence, 48 h; series mostly up to 45.8 µM; viability (% of DMSO): at the top concentration
How it was run: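 Luminescence from CellTiter-Glo, taken after 5 min at room temperature, reports cellular ATP as viability. Cells (500 per well) had been treated 48 h at 37 °C with MIPE 4.0 compounds, scaled between DMSO and medium-only controls.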
For CN1CCC[C@H]1CCO[C@](C)(c1ccccc1)c1ccc(Cl)cc1, the “viability (% of DMSO)” value was 65.5% (inactive).
In the case of OC[C@H]1O[C@@H](Oc2ccc(O)cc2)[C@H](O)[C@@H](O)[C@H]1O, the “viability (% of DMSO)” value is reported as 90.9% (inactive).
In the case of O=S(=O)(NCCNCC=Cc1ccc(Br)cc1)c1cccc2cnccc12, the Potency is reported as 14.8 µM (active).
For C=CC[N+]1([C@H]2C[C@H]3[C@@H]4CC[C@H]5C[C@H](O)[C@@H](N6CCOCC6)C[C@]5(C)[C@@H]4CC[C@]3(C)[C@H]2OC(C)=O)CCCC1, the “viability (% of DMSO)” value was 108% (inactive).
With C=CCc1cccc(C=NNC(=O)CN2CCN(Cc3ccccc3)CC2)c1O the Potency was 5.26 µM (active).
For CC(C)Oc1cc(Nc2nc(N[C@@H](C)c3ccc(F)cn3)ncc2Cl)[nH]n1, the Potency was 16.6 µM (active).
In the case of CN(C)c1nc(Cc2ccc(NC(=O)c3ccc(C(F)(F)F)cc3)cc2)nc(N(C)C)c1CC(=O)O, the “viability (% of DMSO)” value is reported as 89.1% (inactive).
With CC(C)C[C@@H](C(=O)N[C@H](C(=O)OC1CCCC1)c1ccccc1)[C@H](O)C(=O)NO the Potency was 4.18 µM (active).
With Cc1ccc2c(c1)c1c(n2CCc2ccc(C)nc2)CCN(C)C1 the “viability (% of DMSO)” value was 77.1% (inactive).
In the case of COc1c(C)cnc(Cn2cnc3c(Cl)nc(N)nc32)c1C, the Potency is reported as 0.059 µM (active).
For C[C@H]1COC2=C1C(=O)C(=O)c1c2ccc2c1CCCC2(C)C, the “viability (% of DMSO)” value was 77.6% (inactive).
For OC[C@H]1O[C@@H](O[C@H]2[C@@H](O)[C@@](O)(CO)O[C@@H]2CO)[C@H](O)[C@@H](O)[C@@H]1O, the “viability (% of DMSO)” value was 86.7% (inactive).
For CC(=O)NCCC(=O)N[C@@H](CCC(N)=O)C(=O)N[C@@H](CO)C(=O)N[C@@H](CCC(N)=O)C(=O)N[C@@H](CCC(N)=O)C(=O)N[C@H](C(=O)N[C@@H](Cc1ccccc1)C(=O)N[C@]1(C)CCCCCCC=CCCC[C@@](C)(C(=O)N[C@@H](CCC(N)=O)C(=O)N[C@@H](CC(N)=O)C(N)=O)NC(=O)[C@H](CC(C)C)NC(=O)[C@H](CC(C)C)NC(=O)[C@@H](CCCNC(=N)N)NC(=O)[C@H](Cc2c[nH]c3ccccc23)NC(=O)[C@H](CC(C)C)NC(=O)[C@H](CC(N)=O)NC1=O)[C@H](C)O, the “viability (% of DMSO)” value was 104% (inactive).
For COc1ccc2c(c1)c(C1=C(c3c[nH]c4ccccc34)C(=O)NC1=O)cn2CCCN(C)C, the Potency was 23.5 µM (active).
With Cc1ccc(S(=O)(=O)OCC(=O)Nc2ccc(C(=O)O)c(O)c2)cc1 the “viability (% of DMSO)” value was 75.1% (inactive).
For O=C(c1ccc(C=Cc2n[nH]c3ccccc23)cc1)N1CCNCC1, the Potency was 5.26 µM (active).

Assay: Quantitative High-Throughput drug screen in 47 multiple myeloma cell lines against the NCATS MIPE library collection: Karpas417_ECACC cell viability assay (AID 1918961);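 for viability (% of DMSO): 100% = DMSO only wells and 0% = media only wells without cells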
Settings: Karpas417 myeloma viability, CellTiter-Glo ATP luminescence, 48 h; viability (% of DMSO): at 45.8 µM (top of the series)
How it was run: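 qHTS of the MIPE 4.0 collection: 500 myeloma cells/well, 48 h drug exposure at 37C in 5% CO2, then CellTiter-Glo for 5 min at room temperature before luminescence reading.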
In the case of CC1(C)[C@H]2CC[C@]3(C)[C@@H](C(=O)C=C4[C@@H]5C[C@@](C)(C(=O)O)CC[C@]5(C)CC[C@]43C)[C@@]2(C)CC[C@@H]1O, the “viability (% of DMSO)” value is reported as 170% (inactive).
For CN(C(Cc1ccc(OS(=O)(=O)c2cccc3cnccc23)cc1)C(=O)N1CCN(c2ccccc2)CC1)S(=O)(=O)c1cccc2cnccc12 (stereo unspecified), the Potency was 4.18 µM (active).
With CC(=O)OCC(=O)[C@@]1(O)CC[C@H]2[C@@H]3CCC4=CC(=O)C=C[C@]4(C)[C@@H]3[C@@H](O)C[C@@]21C the “viability (% of DMSO)” value was 204% (inactive).
For COc1cc2nc(-c3cc(F)ccc3O)nc(N[C@@H]3CNC[C@@H]3C(C)(C)O)c2cc1OC, the Potency was 0.118 µM (active).
With Nc1ncnc2c1ncn2[C@@H]1O[C@H](CO)[C@@H](O)[C@@H]1O the Potency was 0.118 µM (active).
With CO[C@H]1/C=C\O[C@@]2(C)Oc3c(C)c(O)c4c(O)c(c5c(nc6cc(C)ccn65)c4c3C2=O)NC(=O)C(C)=CC=C[C@H](C)[C@H](O)[C@@H](C)[C@@H](O)[C@@H](C)[C@H](OC(C)=O)[C@H]1C the Potency was 0.833 µM (active).
With O=S(=O)(NCCNCC=Cc1ccc(Br)cc1)c1cccc2cnccc12 the Potency was 1.32 µM (active).
For C=CC[N+]1([C@H]2C[C@H]3[C@@H]4CC[C@H]5C[C@H](O)[C@@H](N6CCOCC6)C[C@]5(C)[C@@H]4CC[C@]3(C)[C@H]2OC(C)=O)CCCC1, the “viability (% of DMSO)” value was 180% (inactive).
For CC(C)Oc1cc(Nc2nc(N[C@@H](C)c3ccc(F)cn3)ncc2Cl)[nH]n1, the Potency was 2.64 µM (active).
For CC(C)C[C@@H](C(=O)N[C@H](C(=O)OC1CCCC1)c1ccccc1)[C@H](O)C(=O)NO, the Potency was 1.32 µM (active).
In the case of CCC(=O)OCC(=O)[C@@]1(OC(=O)CC)[C@@H](C)C[C@@H]2[C@H]3CCC4=CC(=O)C=C[C@]4(C)[C@@]3(F)[C@@H](O)C[C@@]21C, the Potency is reported as 0.0935 µM (active).
With Cc1ccc2c(c1)c1c(n2CCc2ccc(C)nc2)CCN(C)C1 the “viability (% of DMSO)” value was 95.8% (inactive).
For COc1c(C)cnc(Cn2cnc3c(Cl)nc(N)nc32)c1C, the Potency was 0.0235 µM (active).
With OC[C@H]1O[C@@H](O[C@H]2[C@@H](O)[C@@](O)(CO)O[C@@H]2CO)[C@H](O)[C@@H](O)[C@@H]1O the “viability (% of DMSO)” value was 90.4% (inactive).

Assay: Quantitative High-Throughput drug screen in 47 multiple myeloma cell lines against the NCATS MIPE library collection: KHM11_PLB cell viability assay (AID 1918962); note: nearly all actives have a fitted effect of over 35% in size;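 for viability, % of DMSO control: 0% = media only wells and 100% = DMSO treated cells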
Settings: KHM11 myeloma cell viability, CellTiter-Glo ATP luminescence, 48 h; series mostly up to 45.8 µM; viability, % of DMSO control: at the top concentration
How it was run: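 Inhibition of cell viability is measured here. Each line was plated at 500 cells per well, treated with MIPE 4.0 drugs, kept 48 hours at 37C, then assayed for ATP content by CellTiter-Glo luminescence.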
With COc1cc(Cl)cn2c(-c3cccc(NC4CNC4)n3)cnc12 the Potency was 18.7 µM (active).
In the case of OC[C@H]1O[C@@H](Oc2ccc(O)cc2)[C@H](O)[C@@H](O)[C@H]1O, the “viability, % of DMSO control” value is reported as 97.5% (inactive).
For O=S(=O)(NCCNCC=Cc1ccc(Br)cc1)c1cccc2cnccc12, the Potency was 9.35 µM (active).
With C=CCc1cccc(C=NNC(=O)CN2CCN(Cc3ccccc3)CC2)c1O the Potency was 20.9 µM (active).
In the case of CC(C)Oc1cc(Nc2nc(N[C@@H](C)c3ccc(F)cn3)ncc2Cl)[nH]n1, the Potency is reported as 10.5 µM (active).
For CN(C)c1nc(Cc2ccc(NC(=O)c3ccc(C(F)(F)F)cc3)cc2)nc(N(C)C)c1CC(=O)O, the “viability, % of DMSO control” value was 128% (inactive).
For CN[C@@H]1CN(c2ccc3c(=O)c(C(=O)O)cn(-c4nccs4)c3n2)C[C@@H]1OC, the Potency was 14.4 µM (active).
In the case of CNC(=O)[C@H](Cc1ccccc1)NC(=O)[C@H](CC(C)C)[C@H](CSc1cccs1)C(=O)NO, the “viability, % of DMSO control” value is reported as 69.9% (inactive).
In the case of COc1c(C)cnc(Cn2cnc3c(Cl)nc(N)nc32)c1C, the Potency is reported as 0.105 µM (active).
In the case of CC(=O)NCCC(=O)N[C@@H](CCC(N)=O)C(=O)N[C@@H](CO)C(=O)N[C@@H](CCC(N)=O)C(=O)N[C@@H](CCC(N)=O)C(=O)N[C@H](C(=O)N[C@@H](Cc1ccccc1)C(=O)N[C@]1(C)CCCCCCC=CCCC[C@@](C)(C(=O)N[C@@H](CCC(N)=O)C(=O)N[C@@H](CC(N)=O)C(N)=O)NC(=O)[C@H](CC(C)C)NC(=O)[C@H](CC(C)C)NC(=O)[C@@H](CCCNC(=N)N)NC(=O)[C@H](Cc2c[nH]c3ccccc23)NC(=O)[C@H](CC(C)C)NC(=O)[C@H](CC(N)=O)NC1=O)[C@H](C)O, the Potency is reported as 18.7 µM (active).
For O=C(c1ccc(C=Cc2n[nH]c3ccccc23)cc1)N1CCNCC1, the Potency was 0.833 µM (active).
